For 40 molecules, max response and Potency results are on record in PubChem BioAssay (Tox21).

“And” between values parts separate entries of the source, which are not always exact repeats. Equal entries are not always repeated. Results filed as inconclusive are left out. Values without a mark were called inactive. The source made the active and inactive calls. Calls follow the shape of the dose curve; as a rule, active = well fitted cell-killing curve with a large enough effect in the repeat runs; inconclusive = weak or mixed curves, or effect the other way; inactive = flat fitted curve, though single readings scatter.
% is scaled to controls: 0 for no effect and ±100 for the full control effect; potency is read from the fitted curve at half-maximal effect.

This experiment can be described thus: qHTS RealTime-Glo MT Cell Viability Assay in HEK293 cells - 40 hour (AID 1224874). Also: nearly all actives have a fitted effect of over 50% in size. Particulars: RealTime-Glo luminescence; max response: hits give low values. The source says: U.S. Tox21 Program National Center for Advancing Translational Sciences [NCATS] NIH Chemical Genomics Center [NCGC] U.S. Environmental Protection Agency [EPA] National Institutes of Environmental Health Sciences [NIEHS] National Toxicology Program [NTP] U.S. Food and Drug Administration [FDA] Tox21 Assay Overview: Measure of cell viability is critical in the cell-base assay. Analysis of cell viability is necessary for the characterization of cell responses to cytotoxic drugs and environmental stress. A RealTime-Glo MT Cell Viability Assay to monitor cell viability in real time of continues cell culture during 40 hours of compound treatment was used to screen Tox21 10K library compounds in Hek293 cells. The RealTime-Glo MT Cell Viability Assay is a nonlytic, homogeneous, bioluminescent method to measure cell viability in real time using a simple, plate-based method. The assay involves adding NanoLuc luciferase and a cell-permeant prosubstrate to cells in culture. Viable cells reduce the proprietary prosubstrate to generate a substrate for NanoLuc luciferase. This substrate diffuses from cells into the surrounding culture medium, where it is rapidly used by the NanoLuc Enzyme to produce a luminescent signal. The signal correlates with the number of viable cells, making the assay well suited for cytotoxicity studies.
Tox21 Assay Protocol Summary: The mixture of Hek293 cell suspension and reagents were dispensed at 600cells/6 ul/well in 1536-well tissue culture treated black solid bottom plates using a Multidrop dispenser. After the assay plates were incubated at a 37 C/5% CO2 incubator for 5 hours, 23 nL of compounds dissolved in DMSO, positive and negative controls was transferred to the assay plate by a pintool work station. The plates were incubated at 37 C for 40 hours. The luminescence intensity were measured at 0h, 8h, 16h, 24h, 32h and 40h time points using ViewLux plate reader during compound treatment.
On the technique in general: In qHTS, concentration-response curves come from the screen itself.
Consider `FC(F)(F)c1cccc(Cl)c1`, for which the max response was -5.72%.
Same read-out and setting: to `Nc1nc(-c2ccccc2)cs1` belongs -6.02%.
On to `CCN1C(=O)c2ccccc2C1Nc1ccc(OCCN2CCCCC2)cc1` (stereo not given), for which the Potency is 4.77 µM (active).
Consider `C[C@@H](O)[C@H](N)C(=O)O`, for which the max response is -1.76%.
In the case of `COC(=O)Nc1nc2ccc(C(=O)c3ccccc3)cc2[nH]1`, the Potency was 0.477 µM (active).
Turning to `CCCCC(CC)COC(=O)CCCCC(=O)OCc1ccccc1` (stereo not given), the max response is -2.79%.
As for `O=C(O)O`, the max response is -2.54%.
The same measure, in the same setting: to `COc1cc2nc(N3CCN(C(=O)c4ccco4)CC3)nc(N)c2cc1OC` belongs -18.8%; to `O=C(Oc1ccccc1)Oc1ccccc1`, -21%; to `CCOc1ccc2ccccc2c1C(=O)N[C@@H]1C(=O)N2[C@@H]1SC(C)(C)[C@@H]2C(=O)O`, 1.12%.
Same read-out and setting: to `c1ccc(SSc2ccccc2)cc1` belongs -15.4%; to `COc1ccc2c(c1)c(CC(=O)OC/C=C(\C)CC/C=C(\C)CCC=C(C)C)c(C)n2C(=O)c1ccc(Cl)cc1`, -0.256%.
As for `CN1CCN(Cc2cc(-c3ccc4[nH]c(=O)oc4c3)co2)[C@@H](c2ccc(F)cc2)C1`, the Potency is 26.5 µM (active).
On to `CNc1ccc([N+](=O)[O-])cc1`, for which the max response was -13.4%.
As for `CC(=O)[C@H]1CC[C@H]2[C@@H]3CCC4=CC(=O)CC[C@]4(C)[C@H]3CC[C@]12C`, the Potency is 13.7 µM (active) and 17.4 µM (active).
As to `Cc1nc(-c2ccc(Cl)cc2)oc1COC(C)(C)C(=O)O`, the max response was 0.172%.
For the molecule `CCCCCCCC`, the max response was -2.45%.
On to `CCCCCCCCCCCCOCCOCCOCCOCCOCCOCCOCCOCCOCCO`, for which the Potency was 4.77 µM (active).
As to `CCN(CC)c1ccc2c(-c3ccc(S(=O)(=O)O)cc3S(=O)(=O)[O-])c3ccc(=[N+](CC)CC)cc-3oc2c1`, the max response is -15.9%.
Still for that read-out and setting: to `COCCOc1cc2cc(C(=O)NC3CCN(C(C)C)CC3)n(CC(=O)Nc3ccc(Cl)cn3)c2cn1` belongs -25.3%.
On to `CCN(CC)C(=O)c1cc(S(=O)(=O)Cc2ccccc2)c(N2CCC(c3ccccc3)CC2)cc1N(CC)CCN(C)C`, for which the Potency is 7.67 µM (active).
On the same count and under the same terms, to `O=C1c2ccccc2C(=O)N1SC1CCCCC1` belongs 21.9 µM (active) and 38.9 µM (active).
On to `CN(C)Cc1ccccc1O`, for which the max response is 3.13%.
As for `CCc1oc2ccccc2c1C(=O)c1cc(I)c(O)c(I)c1`, the max response was -23.8%.
Same read-out and setting: to `C=CCn1c(=O)n(CC=C)c(=O)n(CC=C)c1=O` belongs -5.88%.
As to `CCCCC(CC)CN1CN(CC(CC)CCCC)CC(C)(N)C1` (stereo not given), the Potency was 9.52 µM (active).
Consider `CC(=O)c1ccc(C(C)=O)cc1`, for which the max response is -3.34%.
For `CCOC(=O)NNc1ccc(N(CC)CC(C)O)nn1` (stereo not given), the max response is 7.18%.
On the same count and under the same terms, to `CC(C(=O)O)c1ccc2c(c1)[nH]c1ccc(Cl)cc12` (stereo not given) belongs 1.73%; to `O[C@@H]([C@H](O)[C@H](O)CBr)[C@H](O)CBr`, 2.46%.
On the same count and under the same terms, to `S=c1nccc[nH]1` belongs 13.6%.
As to `CCCCOC(=O)CO`, the max response was -0.491%.
On the same count and under the same terms, to `CCC(CC)C(C)CCOC(C)=O` (stereo not given) belongs 20.3%.
For `COC1=C(OC)C(=O)C(CCCCCCCCCCO)=C(C)C1=O`, the Potency was 5.35 µM (active).
As to `Cc1cc(C)c(/C=C2\C(=O)Nc3ccccc32)[nH]1`, the max response was -3.94%.
On the same count and under the same terms, to `CC1(C)CCC[C@]2(C)[C@H]3CC(=O)O[C@]3(C)CC[C@@H]12` belongs -15.3%; to `O=C(O)CCN(C1(C(=O)NO)CCCC1)S(=O)(=O)c1ccc(Oc2ccc(F)cc2)cc1`, 9.57%.
As to `Cc1cc(C(C)(C)C)c(O)c(C)c1Cn1c(=O)n(Cc2c(C)cc(C(C)(C)C)c(O)c2C)c(=O)n(Cc2c(C)cc(C(C)(C)C)c(O)c2C)c1=O`, the Potency was 21.9 µM (active).
`COC(=O)c1ccccc1C`: the max response was -4.12%.
The same measure, in the same setting: to `CC(=O)OCC=C(C)C` belongs -1.54%.
